CtBP-E1A inh: qHTS Assay for Inhibitors of the CtBP/E1A Interaction; AlphaScreen GST-E1A/His-CtBP binding, 1536-well; active compounds read low; activity change, % (concentration not given with the values); 340,000 compounds, 0.49% hits; CtBP / adenovirus E1A interaction (AlphaScreen); in the data active means activity change below about -65%; inconclusive means mostly about -30% to -63%; further: on the % scale 0 is the no-effect control and ±100 the full control effect
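In 5 uL wells, 23 nL compound meets equimolar GST-E1A and His-CtBP (5X stock 125 nM each) for 2 h, 37 °C. Beads (5X, 50 ug/mL) then 1 h, 37 °C, dark.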
JMJD2A Tudor: qHTS Assay for Inhibitors of JMJD2A-Tudor Domain; AlphaScreen JMJD2A-Tudor / H3K4me3 peptide binding; Potency, µM (highest dose often 114 µM), without a hit: top-dose activity change, negative = inhibition, hits mostly inhibitors; 390,000 compounds, 4.4% hits; Lysine-specific demethylase 4A (Homo sapiens), O75164; AID 504339, 2011; further: potency means the concentration at half of the fitted maximal effect; on the % scale 0 is the no-effect control and ±100 the full control effect; nearly all actives have a fitted effect of over 50% in size
Target sequence (O75164 whole entry, looked up, the tested form may be a part): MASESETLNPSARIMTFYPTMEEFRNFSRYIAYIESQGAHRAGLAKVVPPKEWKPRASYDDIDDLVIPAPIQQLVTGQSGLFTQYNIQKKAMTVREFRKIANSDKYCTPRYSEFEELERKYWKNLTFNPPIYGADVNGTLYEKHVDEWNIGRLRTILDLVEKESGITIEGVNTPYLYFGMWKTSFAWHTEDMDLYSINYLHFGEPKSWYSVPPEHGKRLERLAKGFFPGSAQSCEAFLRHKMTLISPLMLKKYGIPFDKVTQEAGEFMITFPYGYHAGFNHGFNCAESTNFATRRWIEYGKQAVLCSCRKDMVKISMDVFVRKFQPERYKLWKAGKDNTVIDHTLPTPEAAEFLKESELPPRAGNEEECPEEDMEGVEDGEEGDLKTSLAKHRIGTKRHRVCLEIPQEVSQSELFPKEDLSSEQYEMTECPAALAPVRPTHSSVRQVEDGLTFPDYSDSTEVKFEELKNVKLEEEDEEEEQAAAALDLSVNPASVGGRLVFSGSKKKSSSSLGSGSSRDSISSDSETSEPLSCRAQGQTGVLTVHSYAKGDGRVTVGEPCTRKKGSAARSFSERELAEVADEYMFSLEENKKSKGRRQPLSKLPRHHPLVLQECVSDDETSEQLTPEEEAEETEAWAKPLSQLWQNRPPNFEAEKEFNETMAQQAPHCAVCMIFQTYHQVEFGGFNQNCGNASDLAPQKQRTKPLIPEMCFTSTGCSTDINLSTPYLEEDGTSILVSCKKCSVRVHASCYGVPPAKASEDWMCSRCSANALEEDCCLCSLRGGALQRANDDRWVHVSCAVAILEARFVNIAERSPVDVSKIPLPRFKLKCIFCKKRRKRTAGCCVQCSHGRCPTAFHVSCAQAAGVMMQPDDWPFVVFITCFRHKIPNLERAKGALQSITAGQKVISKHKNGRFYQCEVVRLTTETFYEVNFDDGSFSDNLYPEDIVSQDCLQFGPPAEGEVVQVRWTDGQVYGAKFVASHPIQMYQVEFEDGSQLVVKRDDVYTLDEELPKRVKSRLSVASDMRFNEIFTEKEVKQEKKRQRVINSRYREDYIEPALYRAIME
BAZ2B block: qHTS Assay for Inhibitors of BAZ2B. Bromodomain adjacent to zinc finger domain protein 2B (Homo sapiens), Q9UIF8. AlphaScreen BAZ2B-H3K14Ac peptide displacement. Potency, µM (doses to about 114 µM), for the others: top-dose activity change, negative = inhibition, usual class: inhibitors. 360,000 compounds, 4.4% hits; further: potency means the concentration at half of the fitted maximal effect; on the % scale 0 is the no-effect control and ±100 the full control effect; nearly all actives have a fitted effect of over 60% in size
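BAZ2B (50 nM) with biotin-H3(5-23)K14Ac peptide (50 nM) in PBS pH 7.4, 0.01% Tween-20, preformed 30 min, then compound 30 min at room temperature; top concentration 110uM. AlphaScreen streptavidin donor/nickel chelate acceptor beads (10 ug/mL final), 20 min dark, signal read.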
HP1b chromo inh: HTS for Inhibitors of HP1-beta Chromodomain Interactions with Methylated Histone Tails; AlphaScreen HP1-beta / biotin-H3K9me3 peptide binding; Potency, µM (titrated, usually from 114 µM), inactives show at the top dose activity change, negative = inhibition, actives largely listed as inhibitors; 390,000 compounds, 0.56% hits; AID 540317, 2011; further: potency means the concentration at half of the fitted maximal effect; nearly all actives have a fitted effect of over 70% in size
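HP1-beta protein (50 nM final) preincubated 30 min at room temperature with biotinylated H3(1-18)K9me3 peptide (50 nM) in PBS pH 7.4, 0.01% Tween-20, then compound added for 30 min. AlphaScreen streptavidin donor/nickel chelate acceptor beads (10 ug/mL final), 30 min dark, luminescence read.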
Six1-Eya2 inh: qHTS Assay for Inhibitors of the Six1/Eya2 Interaction | AlphaScreen GST-Six1/His-Eya2 binding, biochemical; active compounds read low | 360,000 compounds, 0.56% hits | activity change, % (test concentration not listed) | AID 651725, 2012 | Homeobox protein SIX1 (Homo sapiens) + Protein phosphatase EYA2 (Homo sapiens), …; in the data active means activity change below about -65%; inconclusive means mostly about -30% to -63%; further: on the % scale 0 is the no-effect control and ±100 the full control effect
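AlphaScreen with GST-Six1 and His-Eya2 (5X mix: 250 nM and 500 nM), glutathione donor and nickel acceptor beads; buffer 50 mM Tris pH 8.0, 300 mM NaCl, 1 mM TCEP; 1 h at 37 C in the dark.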
G9a block: qHTS Assay for Inhibitors of Histone Lysine Methyltransferase G9a; Histone-lysine N-methyltransferase EHMT2 (Homo sapiens), Q96KQ7; G9a H3K9 monomethylation, AlphaScreen, 2 h; Potency, µM (series often up to 102 µM), inactives show at the top dose activity, negative = inhibition, actives largely listed as inhibitors; 350,000 compounds, 8.8% hits; further: potency means the concentration at half of the fitted maximal effect; on the % scale 0 is the no-effect control and ±100 the full control effect; nearly all actives have a fitted effect of over 75% in size
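Using a bead-based AlphaScreen, monomethylated H3K9 product from 2 h room-temperature reactions (G9a 20 nM, peptide 500 nM, SAM 20 uM) was detected with 0.5 ug/mL rabbit anti-H3K9me1 antibody.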
Active calls of the source: *; ! = repeats disagree; [ ] = remark or other dose. Compounds with a hit are over-represented: about 10% of the library has one in this group of screens. Unless noted, the call rests on the fitted dose curve; in most records, active means well fitted inhibition curve with a large enough effect; inconclusive means small, poorly fitted or top-dose-only effect; inactive means no such curve, though single readings can be large or run the other way.

What do the screens show for `CSC1=NSC2=NC(=O)/C(=C/c3coc4ccc(O)cc4c3=O)C(=N)N12`?
CtBP-E1A inh: -6; JMJD2A Tudor: inconclusive; BAZ2B block: inconclusive; HP1b chromo inh: -22%; Six1-Eya2 inh: -67*; G9a block: inconclusive

Results for CCOc1ccc(N2CC(c3nc(-c4cc(OC)c(OC)c(OC)c4)no3)CC2=O)cc1 (stereo not drawn) ?
JMJD2A Tudor: -18%; BAZ2B block: -20%; HP1b chromo inh: 18%; G9a block: 2%[59 µM]

Results for NS(=O)(=O)c1ccc(NC(=S)N2CCC(O)CC2)cc1 ?
CtBP-E1A inh: -16; JMJD2A Tudor: 7%; BAZ2B block: 2%; HP1b chromo inh: 12%; Six1-Eya2 inh: 7; G9a block: 40µM*

What do the screens show for `O=C(CC(c1cccs1)S(=O)(=O)c1ccccc1)c1ccc(F)cc1` (stereo not drawn)?
CtBP-E1A inh: -9; JMJD2A Tudor: 9%; BAZ2B block: -24%; HP1b chromo inh: 30%; Six1-Eya2 inh: 0; G9a block: 8.9µM*

How did Oc1c(/C=N/c2ncn[nH]2)ccc2ccccc12 do in these assays?
CtBP-E1A inh: -1; JMJD2A Tudor: inconclusive; BAZ2B block: -3%; HP1b chromo inh: 28%; Six1-Eya2 inh: -5; G9a block: 2.2µM*

Results for COc1ccc(OC)c(S(=O)(=O)CC(=O)c2cc3ccc(OC)cc3oc2=O)c1 ?
JMJD2A Tudor: -14%; BAZ2B block: inconclusive; HP1b chromo inh: 39%; Six1-Eya2 inh: -2; G9a block: -13%

How did COc1ccc(NCc2cc(=O)[nH]c3ccccc23)cc1 do in these assays?
CtBP-E1A inh: 0; JMJD2A Tudor: inconclusive; BAZ2B block: 79µM*; HP1b chromo inh: -13%; Six1-Eya2 inh: 10; G9a block: inconclusive

What do the screens show for `COc1ccc(-c2nc3c4ccccc4n(CC(=O)N4CCN(c5ccccc5OC)CC4)c(=O)n3n2)cc1`?
JMJD2A Tudor: -9%; BAZ2B block: -1%; HP1b chromo inh: -5%; G9a block: -2%[59 µM]

What do the screens show for `Cc1ccc(SCCOCCN2CC(C)OC(C)C2)cc1` (stereo not drawn)?
CtBP-E1A inh: 4; JMJD2A Tudor: -9%; BAZ2B block: 10%; HP1b chromo inh: 20%; Six1-Eya2 inh: 2; G9a block: inconclusive

What do the screens show for `CC1CCc2[nH]c3ccc(C(=O)Nc4ccc(C(=O)N(C)C)cc4)cc3c2C1` (stereo not drawn)?
CtBP-E1A inh: 8; JMJD2A Tudor: 3%; BAZ2B block: -9%; HP1b chromo inh: 24%; Six1-Eya2 inh: -1

Results for O=C(O)C1CCN(Cc2ccccn2)CC1 ?
CtBP-E1A inh: -24; JMJD2A Tudor: inconclusive; BAZ2B block: inconclusive; HP1b chromo inh: -20%; Six1-Eya2 inh: 2; G9a block: 25µM*

How did Cc1sc2nc(CSc3nc4ccccc4s3)[nH]c(=O)c2c1C do in these assays?
BAZ2B block: inconclusive; G9a block: 8.9µM*

How did Nc1c(C(=O)N2CCOCC2)sc2nc(N3CCOCC3)c3c(c12)CCCC3 do in these assays?
JMJD2A Tudor: inconclusive; BAZ2B block: -14%; HP1b chromo inh: 5%; Six1-Eya2 inh: -2; G9a block: 10µM*

Results for CC(=O)c1c(COC(=O)c2ccco2)nc2ccccc2[n+]1[O-] ?
CtBP-E1A inh: 2; JMJD2A Tudor: -13%; BAZ2B block: 50µM*; HP1b chromo inh: 6%; Six1-Eya2 inh: -12; G9a block: -34%[12.7 µM]

What do the screens show for `O=C(O)c1ccccc1/C=N/Nc1nc(N2CCCCC2)nc(N2CCCCC2)n1`?
BAZ2B block: -16%; G9a block: -2%

How did Cc1cn2c(=O)cc(COC(=O)c3cccc(NC(=O)COc4ccccc4Cl)c3)nc2s1 do in these assays?
JMJD2A Tudor: -2%; BAZ2B block: 2%; HP1b chromo inh: 47%; G9a block: 12%[59 µM]

How did Cc1cc(C2=NNC(=NC3CC3)SC2)c(C)n1Cc1ccco1 do in these assays?
CtBP-E1A inh: -2; JMJD2A Tudor: inconclusive; BAZ2B block: inconclusive; HP1b chromo inh: -21%; Six1-Eya2 inh: -5; G9a block: 25µM*

What do the screens show for `Cc1cccc(C(=O)NN2S(=O)(=O)c3ccccc3S2(=O)=O)c1`?
CtBP-E1A inh: 7; JMJD2A Tudor: -2%; HP1b chromo inh: 91%; Six1-Eya2 inh: 0; G9a block: 7.1µM*

How did CS(=O)(=O)c1cc([N+](=O)[O-])c(Sc2nc3ccccc3[nH]2)c([N+](=O)[O-])c1 do in these assays?
CtBP-E1A inh: 2; JMJD2A Tudor: inconclusive; BAZ2B block: -29%; HP1b chromo inh: inconclusive; Six1-Eya2 inh: -4; G9a block: inconclusive

What do the screens show for `O=C(O)/C=C/C(=O)N1CCN(C(=O)/C=C/C(=O)O)CC1`?
CtBP-E1A inh: -23; JMJD2A Tudor: inconclusive; BAZ2B block: -5%; HP1b chromo inh: -11%; Six1-Eya2 inh: 1; G9a block: -20%[59 µM]

Results for Cc1nnc2sc(SCC(=O)Nc3nccs3)nn2c1=O ?
CtBP-E1A inh: -3; JMJD2A Tudor: -13%; BAZ2B block: 8%; HP1b chromo inh: 54%; Six1-Eya2 inh: inconclusive; G9a block: 40%[59 µM]

How did OCCN(CCO)c1nc(N2CCCCC2)c2nc(N(CCO)CCO)nc(N3CCCCC3)c2n1 do in these assays?
CtBP-E1A inh: -19; JMJD2A Tudor: -24%; BAZ2B block: inconclusive; HP1b chromo inh: 22%; Six1-Eya2 inh: -2; G9a block: 22µM*

What do the screens show for `CCCOc1ccc(/C=C2\SC(=S)N(CC3CCCO3)C2=O)cc1` (stereo not drawn)?
CtBP-E1A inh: 0; JMJD2A Tudor: inconclusive; BAZ2B block: inconclusive; HP1b chromo inh: inconclusive; Six1-Eya2 inh: 1; G9a block: 3.5µM*

What do the screens show for `CCn1cc(C(=O)NCc2ccco2)c(=O)c2cc(F)c(N3CCN(C(=O)c4ccco4)CC3)cc21`?
CtBP-E1A inh: -22; JMJD2A Tudor: -30%; BAZ2B block: 56µM*; HP1b chromo inh: 24%; Six1-Eya2 inh: -17; G9a block: 14µM*

What do the screens show for `CS(=O)(=O)Nc1nnc(C2CCCC2)s1`?
CtBP-E1A inh: -7; JMJD2A Tudor: -36%; BAZ2B block: -24%; HP1b chromo inh: -5%; Six1-Eya2 inh: -1; G9a block: 50µM*

Results for CN1CCN(C(=O)c2ccc(CS(=O)Cc3ccc(Cl)cc3)o2)CC1 (stereo not drawn) ?
CtBP-E1A inh: 1; JMJD2A Tudor: -8%; BAZ2B block: 0%; HP1b chromo inh: 24%; Six1-Eya2 inh: 4; G9a block: -8%
